Bioassay records from PubChem BioAssay.
Sampled rows, rich in hits. Any-hit rate of the full collection: about 1.6%.
eIF4E 4G PPI = inhibitors of eIF4E and eIF4G interaction in translation initiation | P63073+Q04637 | TR-FRET eIF4E-eIF4GI(517-606) binding, 2 h | inhibition, % at 21.7 µM | hit rate 0.37% among 220,000;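 active means inhibition above about 30%, limit read from the data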
PERK inhibitor = human PERK inhibition, primary cell-based screen | Q9NZJ5 | CHO PERK-DD fusion, SEAP luminescence translation reporter | inhibition, % at 5.6 µM | hit rate 0.17% among 220,000;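 active means inhibition above the mean inhibition of all tested compounds plus 3 SD, set separately per screening campaign, cut at about 2.9% in these data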;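 further: PERK kinase domain activated by AP20187 dimerizer at 100 nM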
PABP1 MLLE inh = blocks PAM2 peptide binding to the PABP1 MLLE domain; inhibition, % at 20 µM; hit rate 0.36% among 360,000; AID 588489; P11940; GST-MLLE / FITC-PAM2 fluorescence polarization; in the data active means inhibition above about 35%, passing the limit was not always enough
Target sequence (P11940 whole entry, looked up, the tested form may be a part): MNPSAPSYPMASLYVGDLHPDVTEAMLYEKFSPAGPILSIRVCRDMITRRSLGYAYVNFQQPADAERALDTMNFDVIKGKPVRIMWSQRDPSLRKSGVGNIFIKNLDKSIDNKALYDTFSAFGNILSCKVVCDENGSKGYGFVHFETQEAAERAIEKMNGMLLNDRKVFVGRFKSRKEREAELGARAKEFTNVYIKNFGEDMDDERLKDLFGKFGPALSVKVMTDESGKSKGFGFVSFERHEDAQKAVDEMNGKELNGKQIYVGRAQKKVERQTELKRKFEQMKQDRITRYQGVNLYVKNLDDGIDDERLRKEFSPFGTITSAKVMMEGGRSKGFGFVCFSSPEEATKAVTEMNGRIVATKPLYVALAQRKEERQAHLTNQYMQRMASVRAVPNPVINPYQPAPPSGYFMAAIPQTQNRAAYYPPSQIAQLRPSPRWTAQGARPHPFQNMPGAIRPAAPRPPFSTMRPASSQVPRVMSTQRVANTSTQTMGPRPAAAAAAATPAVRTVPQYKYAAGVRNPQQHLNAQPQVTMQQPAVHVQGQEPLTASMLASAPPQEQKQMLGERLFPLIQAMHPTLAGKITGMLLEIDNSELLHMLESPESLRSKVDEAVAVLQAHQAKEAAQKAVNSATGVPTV
eIF4H inh = inhibitors of RNA binding by human eIF4H. Q15056. eIF4H fluorescence polarization binding assay. inhibition, % at 35 µM. hit rate 0.94% among 290,000. AID 2012;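 further: calls also rest on retests at 20 µM and on dose response follow-up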
PABP FP inh = blocks human PABP binding to poly(A) RNA; P11940; fluorescence polarization; inhibition, % at 35 µM; hit rate 1% among 290,000; AID 2014;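 further: calls also rest on retests at 20 µM and on dose response follow-up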
Hits are given with their value; n = inactive; u = inconclusive; x = no result given; + = active, no number; [ ] = dose if it differs, or a comment. Unless noted, how the calls were made is not given here.

SMILES | eIF4E 4G PPI | PERK inhibitor | PABP1 MLLE inh | eIF4H inh | PABP FP inh
Cn1c(SCC(=O)Nc2nncs2)nnc1C1CC1 | x | x | n | 89.5 | 79.6
CNC(=O)CSc1nnc(-c2ccc(S(=O)(=O)N3CCCC3)cc2)n1-c1cccc(C)c1C | n | n | n | n | n
O=C(NCc1ccncc1)c1cccc(S(=O)(=O)NCc2ccccc2)c1 | x | x | n | n | 62
CC1=CC2=NC(=O)/C(=C\c3cc(C)n(-c4ccccc4F)c3C)C(=N)N2O1 | n | n | n | u | n
CCOC(=S)N/C(=N\S(C)(=O)=O)c1ccccc1 | n | n | 39 | n | n
COCCNC(=O)C1CC(c2cccc(F)c2)=NO1 (stereo not drawn) | 60.3 | x | n | n | n
C=CCNC(=S)NS(=O)(=O)c1cccs1 | n | n | 44 | n | n
O=C(N/N=C\c1ccc(Cl)s1)C1COc2ccccc2O1 (stereo not drawn) | n | n | n | n | n
COC(=O)c1c(C)[nH]c(C(C)=O)c1C | n | 3.0 | n | n | n
CCOC(=O)c1sc(NC(=O)C2CC2)nc1C | n | n | n | n | n
COc1cc2c(cc1OC)C(c1ccccc1O)N(C1CC(=O)N(c3ccccc3)C1=O)CC2 (stereo not drawn) | n | n | 40 | n | n
c1ccc2c(c1)NCC1CCCN21 (stereo not drawn) | x | x | n | 104 | n
c1ccc(-c2nnc(-c3ccco3)o2)cc1 | n | n | n | n | n
CCOC(=O)c1c(-c2cccc([N+](=O)[O-])c2)csc1NC(=O)CCCOc1ccccc1OC | n | n | n | n | n
CCN(CC)C(=O)CSC(Nc1ccc(F)cc1)=C(C#N)C#N | n | n | n | n | n
O=C1N=c2ccccc2=C1c1sc(Nc2ccc(O)cc2)nc1O | 37 | n | n | u | n
CCN1CCN(CC(=O)N2N=C(c3ccc(OC)cc3)CC2c2ccc(OC)cc2)C(=O)C1=O (stereo not drawn) | n | n | n | n | n
COc1cc(C(=S)N2CCCC2)ccc1O | n | n | 40.3 | n | n
CCN1/C(=C2\OC(=S)N(C)C2=O)C=Cc2ccccc21 | n | n | n | n | n
Cc1ccc(C(=O)NC2CCCC2)cc1S(=O)(=O)N1CCCCC1 | x | x | n | n | n
COc1ccc(NC(=O)NS(=O)(=O)c2ccc(C)cc2)cn1 | x | x | n | u | u
COc1ccc(-c2cc(=O)oc3cc(OC(C)C(=O)NC4CC4)ccc23)cc1 (stereo not drawn) | x | x | n | n | n
COc1cc(S(=O)(=O)NCCCN2CCOCC2)ccc1Cl | n | 2.9 | n | n | n
COc1ccc2c(c1)c1nc3ccccc3nc1n2Cc1ccc(OC(C)C)c(OC)c1 | n | n | n | 78 | +
Cc1ccc(OCC(=O)N/N=C\c2ccc(-c3cccc(C(=O)O)c3)o2)c(C)c1 | n | n | n | 89 | n
SMILES | eIF4E 4G PPI | PERK inhibitor | PABP1 MLLE inh | eIF4H inh | PABP FP inh
Cc1c2cnn(CC(=O)Nc3c(F)c(F)cc(F)c3F)c(=O)c2c(C)n1Cc1ccccc1F | 31.8 | n | n | 94.9 | 9.6
COc1cc2cc(CN(Cc3nnnn3Cc3ccco3)C3CCCCC3)c(=O)[nH]c2cc1OC | n | n | n | 61 | 64
O=c1oc(/C=C/c2ccc([N+](=O)[O-])s2)nc2ccccc12 | x | x | n | 97.1 | 98.5
Cc1cc2c(=O)n(C)c(SCC(=O)Nc3ccccc3)nc2s1 | x | x | n | n | n
Cc1cccc(N2CCN(C(=O)c3ccccn3)CC2C)c1 (stereo not drawn) | n | n | n | u | 2.3
O=C(c1cc2ccccc2c(=O)o1)N1CCc2ccccc2C1 | n | n | n | n | n
CC(=O)Nc1c(-c2ccccc2)nc2ncccn12 | 33 | n | n | n | n
CC(C)(C)c1ccc(C(=O)OC/C(O)=C(\C#N)c2nc3ccccc3s2)cc1 | n | n | n | n | n
COC(=O)Cn1c2ccc(C)cc2c2nc3ccccc3nc21 | x | x | n | n | n
O=c1[nH]cc(N(CCO)CCO)c(=O)[nH]1 | 93.9 | n | n | n | n
COc1ccc(CNC(=O)CSc2nnc3c(n2)[nH]c2ccccc23)cc1 | x | x | n | n | n
CCOc1cccc(=O)c2c(C)n(Cc3ccco3)c(C)c12 | n | n | n | 95 | 89
O=C(COc1cccc(Oc2ccccc2)c1)Nc1ccc(SC(F)F)cc1 | n | n | n | n | n
CCOC(=O)C1=NN(c2ccccc2)C(=O)C1 | n | 2.9 | n | n | n
Cc1ccccc1-n1sc2cc(F)ccc2c1=O | 51.8 | n | n | n | n
CCCCc1cc(=O)oc2cc(C)cc(OCC(=O)NCc3cccnc3)c12 | x | x | n | n | n
O=S(=O)(NC(=S)NC1CCCCC1)c1ccccc1 | n | n | 37 | n | n
CCN(CC)S(=O)(=O)c1cc(F)ccc1OC | 35 | n | n | n | n
